Source: PubChem (National Center for Advancing Translational Sciences (NCATS))
Shiga toxin inh: A qHTS for Small Molecule Inhibitors of Shiga Toxin. Vero cells, Shiga toxin protein synthesis inhibition reporter. AID 2315, 2010. 290,000 compounds, 9.2% hits. inhibition, % at 38.7 µM; in the data active = inhibition mostly above about 28%, no sharp cut-off; inactive = mostly below about 43%
Pf growth 96h: Primary qHTS for delayed death inhibitors of the malarial parasite plastid, 96 hour incubation. Potency, µM (highest dose often 28.7 µM), most hits filed as inhibitors. 320,000 compounds, 6.9% hits. P. falciparum luciferase reporter growth, 96 h
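Two parasite generations (96 h, 37 C, 5% CO2) of compound exposure in infected erythrocytes (0.05% parasitemia, 2% hematocrit). Luciferase-reporter P. falciparum; decreased luminescence indicates inhibited growth, aimed at apicoplast-acting delayed death.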
CHX counter: Cycloheximide Counterscreen for Small Molecule Inhibitors of Shiga Toxin | AID 2314, 2010 | cell reporter, cycloheximide protein synthesis inhibition counterscreen | 300,000 compounds, 12% hits | max response, %; in the data active = max response mostly above about 13%, no sharp cut-off; inactive = mostly below about 14%; also: read at 38.3 µM for the half of the compounds with a filed dose
Pf growth 48h: Primary qHTS for delayed death inhibitors of the malarial parasite plastid, 48 hour incubation; Potency, µM (highest dose often 28.7 µM), most hits filed as inhibitors; 310,000 compounds, 5.9% hits; AID 504832, 2011; P. falciparum luciferase growth in erythrocytes, 48 h
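Growth was read as firefly luciferase luminescence after a 48 h, 37 C, 5% CO2 exposure of compounds to reporter-bearing P. falciparum cultures (0.1% parasitemia, 2% hematocrit final) in Albumax-supplemented RPMI 1640.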
Numbers stand for hits. Sampled rows, rich in hits. Any-hit rate of the full collection: about 21%. Unless noted, calls follow the shape of the dose curve; as a rule, active = well fitted inhibition curve with a large enough effect; inconclusive = small, poorly fitted or top-dose-only effect, or another doubt; inactive = no such curve, though single readings can be large or run the other way.

Results for CCOP(=O)(OCC)/C(=C/N1CCCCC1)NC(=O)c1ccccc1 ?
Shiga toxin inh: inactive; Pf growth 96h: inconclusive; CHX counter: 13; Pf growth 48h: inactive

What do the screens show for `COc1cccc(C(=O)Nc2cc(C(=O)NCCc3ccccc3)ccc2Cl)c1`?
Shiga toxin inh: inactive; CHX counter: 20; Pf growth 48h: inactive

What do the screens show for `O=C(O)c1ccc(NC(=S)NC(=O)c2cncc(Br)c2)cc1`?
Shiga toxin inh: inactive; Pf growth 96h: inactive; CHX counter: inactive; Pf growth 48h: inactive

Results for COc1cc(/C=C(/NC(=O)c2ccccc2)C(=O)N2CCOCC2)c([N+](=O)[O-])cc1OC ?
Shiga toxin inh: inactive; Pf growth 96h: inactive; CHX counter: inactive; Pf growth 48h: inconclusive

How did COc1ccc(C(=O)/C=C/c2cn(CN3CCN(C)CC3)c3ccccc23)cc1 do in these assays?
Shiga toxin inh: 49; Pf growth 96h: inconclusive; CHX counter: 43

How did O=C(OCC(=O)N1CCc2ccccc21)c1ccccc1 do in these assays?
Shiga toxin inh: 118; Pf growth 96h: inactive; CHX counter: 43; Pf growth 48h: inactive

What do the screens show for `COc1cc(NC(=O)C2C3CCC(O3)C2C(=O)O)cc(OC)c1` (configuration not stated)?
Shiga toxin inh: inactive; Pf growth 96h: inconclusive; CHX counter: inactive; Pf growth 48h: inactive

How did CC1CC(=O)c2cnc(NCC3CCCO3)nc2C1 (configuration not stated) do in these assays?
Shiga toxin inh: inactive; Pf growth 96h: 9.3µM; CHX counter: inactive; Pf growth 48h: inactive

What do the screens show for `COc1cc(CCC(=O)Nc2cccc(S(=O)(=O)N(C)C)c2)cc(OC)c1OC`?
Shiga toxin inh: inactive; Pf growth 96h: inactive; CHX counter: inactive; Pf growth 48h: inactive

How did Cc1nn(Cc2cccc(F)c2)c(C)c1NC(=O)c1ccc(COc2ccccc2Cl)cc1 do in these assays?
Shiga toxin inh: inactive; CHX counter: inactive; Pf growth 48h: 13µM

Results for CCS(=O)(=O)c1nc(S(=O)(=O)c2ccc(Cl)cc2)c(N2CCOCC2)s1 ?
Shiga toxin inh: inactive; Pf growth 96h: inactive; CHX counter: inactive; Pf growth 48h: inconclusive

What do the screens show for `COc1ccc(N(C(=O)c2cccc(OC)c2OC)C2C=CS(=O)(=O)C2)cc1` (configuration not stated)?
Shiga toxin inh: inactive; Pf growth 96h: 2.3µM; CHX counter: inactive; Pf growth 48h: inactive

How did CC(=O)c1c(C)oc2ccc(NS(=O)(=O)c3cccs3)cc12 do in these assays?
Shiga toxin inh: inactive; Pf growth 96h: inactive; CHX counter: inactive; Pf growth 48h: inactive

Results for CCCNC(=O)c1cc2ccccc2c(=O)o1 ?
Shiga toxin inh: 57; Pf growth 96h: inactive; CHX counter: 21; Pf growth 48h: inactive

How did O=C1Nc2ccccc2C(O)(C(=O)NCc2ccco2)N1c1ccc(Cl)cc1 (configuration not stated) do in these assays?
Shiga toxin inh: inactive; CHX counter: 18; Pf growth 48h: inactive

How did CCC1(c2ccccc2)NC(=O)NC1=O (configuration not stated) do in these assays?
Shiga toxin inh: inactive; CHX counter: inactive

Results for CC(C)NS(=O)(=O)c1ccc(NC(=S)NC(=O)c2ccc(-c3ccccc3)cc2)cc1 ?
Shiga toxin inh: inactive; Pf growth 96h: 2.6µM; CHX counter: inactive; Pf growth 48h: 6.6µM

Results for Cc1cc(C)c2oc(C(=O)N3CCN(Cc4ccccc4)CC3)cc(=O)c2c1 ?
Shiga toxin inh: inactive; Pf growth 96h: inconclusive; CHX counter: inactive; Pf growth 48h: inconclusive

How did COCCn1c(-c2ccccc2)cnc1SCC(=O)Nc1cccc2ccccc12 do in these assays?
Shiga toxin inh: inactive; Pf growth 96h: 13µM; CHX counter: inactive; Pf growth 48h: inactive

What do the screens show for `CCCN1C(=O)c2ccccc2NC1c1ccc(Br)cc1` (configuration not stated)?
Shiga toxin inh: inactive; Pf growth 96h: inactive; CHX counter: inactive; Pf growth 48h: inconclusive

How did CCOCCCNC(=S)Nc1ccc2nc3n(c(=O)c2c1)CCCCC3 do in these assays?
Shiga toxin inh: inactive; Pf growth 96h: inactive; CHX counter: inactive; Pf growth 48h: inactive

How did CC(=O)Oc1cccc(C(=O)Nc2ccccc2C(=O)N2CCCC2)c1 do in these assays?
Shiga toxin inh: inactive; Pf growth 96h: inactive; CHX counter: inactive; Pf growth 48h: inactive

Results for O=C(CSc1ccc(Cl)cc1)N/N=C/c1ccc([N+](=O)[O-])o1 ?
Shiga toxin inh: inactive; Pf growth 96h: inconclusive; CHX counter: 14; Pf growth 48h: inconclusive

Results for Cc1cccc(-c2nc(C#N)c(N3CCCCCC3)o2)c1 ?
Shiga toxin inh: 70.2; CHX counter: 27.6; Pf growth 48h: inactive

How did O=C(Cc1c[nH]c2ccccc12)OCC(=O)c1ccccc1 do in these assays?
Shiga toxin inh: inactive; CHX counter: 48.5; Pf growth 48h: inactive

Results for COc1cccc(NC(=O)Nc2cccc(C(=O)O)c2)c1 ?
Shiga toxin inh: 47.1; Pf growth 96h: inconclusive; CHX counter: 25.9; Pf growth 48h: inactive

Results for COc1cccc(C(=O)NC2CC3CCCC(C2)N3Cc2ccc(C)cc2)c1 (configuration not stated) ?
Shiga toxin inh: inactive; Pf growth 96h: inconclusive; CHX counter: inactive; Pf growth 48h: inconclusive

What do the screens show for `Cn1cccc1CNC(=S)Nc1ccccc1F`?
Shiga toxin inh: inactive; Pf growth 96h: inactive; CHX counter: inactive; Pf growth 48h: inactive

How did CN(C)/C=C(\c1cnc(Cl)s1)S(=O)(=O)c1ccccc1 do in these assays?
Shiga toxin inh: inactive; Pf growth 96h: inactive; CHX counter: inactive; Pf growth 48h: inactive

How did O=C(Cc1ccc(Cl)c(Cl)c1)Nc1ccccc1N1CCCC1 do in these assays?
Shiga toxin inh: inactive; Pf growth 96h: 12µM; CHX counter: inactive; Pf growth 48h: inactive

What do the screens show for `N#Cc1ccc(CSc2nnc(-c3c[nH]c4ccccc34)n2-c2ccccc2)cc1`?
Shiga toxin inh: inactive; Pf growth 96h: inconclusive; CHX counter: inactive; Pf growth 48h: inconclusive

How did CCOc1cc(/C=N/NC(=O)C(N)=O)cc(Br)c1O do in these assays?
Shiga toxin inh: inactive; Pf growth 96h: inactive; CHX counter: inactive; Pf growth 48h: inactive

How did O=C(CCS(=O)(=O)c1cc(Br)cc2c1N(C(=O)C1CC1)CC2)NCc1ccco1 do in these assays?
Shiga toxin inh: inactive; Pf growth 96h: inactive; CHX counter: inactive; Pf growth 48h: 8.3µM
